Assay results taken from the supplement of paper PMC7411640.
Counter-ions that a name gives are not always drawn.

Tested on: MDA-MB-468
Test: phospho-S6 immunofluorescence (DAPI-normalised), per-plate z-score; higher = higher phospho-S6 signal (less pathway suppression)
Conditions: 24 h
Procedure: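 GPCR-targeted compound library (MedChemExpress HY-L006) tested on MDA-MB-468 PTEN-null TNBC cells in 384-well plates at 0.1, 1 or 10 uM, combined with vehicle, GDC0941 450 nM or lapatinib 1 uM, for 24 h. Phospho-S6 (S240/244) immunofluorescence normalised to DAPI and expressed as a per-plate z-score; values are the mean of biological triplicates.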

SMILES	phospho-S6 immunofluorescence (z-score) (co-treatment: GDC0941 450 nM)	phospho-S6 immunofluorescence (z-score) (co-treatment: lapatinib 1 uM)	phospho-S6 immunofluorescence (z-score) (co-treatment: vehicle)
NCCc1c[nH]cn1 [Histamine] (compound 10 µM)	0	1.34	0.58
Cc1cccn2c(=O)c(-c3nnn[nH]3)cnc12 [Pemirolast (potassium)] (compound 10 µM)	-0.3	-0.65	-1.33
Clc1cccc(COc2cncc(N3CCNCC3)n2)c1 (compound 10 µM)	-1.03	-4.09	0.21
CN1CCC(=C2c3ccccc3CC(=O)c3sccc32)CC1 [Ketotifen (fumarate)] (compound 10 µM)	0.55	-0.44	0.26
CC(=O)OCC(=O)[C@@]12N=C(C)O[C@@H]1C[C@H]1[C@@H]3CCC4=CC(=O)C=C[C@]4(C)[C@H]3[C@@H](O)C[C@@]12C [Deflazacort] (compound 10 µM)	-0.99	-0.57	-0.08
O=C(O)CC1CCC2(CC1)CCN(c1cc(OC(F)(F)F)ccc1Cl)CC2 (compound 10 µM)	0.09	0.11	0.22
CCCN[C@H]1CCc2nc(N)sc2C1 [Pramipexole (dihydrochloride)] (compound 10 µM)	0.87	0.31	0.17
COc1ccc(S(=O)(=O)Nc2c(C)cc(C)cc2C)cc1 (compound 10 µM)	0.04	-0.37	-1.05
C[N+]1(C)CCC(=C(c2ccccc2)c2ccccc2)CC1 [Diphenmanil (methylsulfate)] (compound 10 µM)	0.46	0.06	0.8
Oc1ccc(C2CNCCc3c2cc(O)c(O)c3Cl)cc1 (stereo not drawn) [Fenoldopam (mesylate)] (compound 10 µM)	1.13	-0.01	0.83
C[C@@H](O[C@H]1OCCN(Cc2nn(P(=O)(O)O)c(=O)[nH]2)[C@H]1c1ccc(F)cc1)c1cc(C(F)(F)F)cc(C(F)(F)F)c1 [Fosaprepitant (dimeglumine)] (compound 10 µM)	-2.28	-0.65	0.39
OC(CCN1CCCCC1)(c1ccccc1)C1CC2C=CC1C2 (stereo not drawn) [Biperiden (Hydrochloride)] (compound 10 µM)	-1.68	-0.97	-1.56
CCCCC(C)(O)C/C=C/[C@H]1[C@H](O)CC(=O)[C@@H]1CCCCCCC(=O)OC (mixture of isomers) [Misoprostol] (compound 10 µM)	0.36	0.67	1.59
COc1cc(NC(=O)c2ccccn2)ccc1Cl (compound 10 µM)	-0.65	-0.21	0.28
C=CCN1CCc2c(cc(O)c(O)c2Cl)C(c2ccccc2)C1 (stereo not drawn) (compound 10 µM)	-0.13	1.66	1.76
CN1CCC(OC(c2ccccc2)c2ccccc2)CC1 [Diphenylpyraline (hydrochloride)] (compound 10 µM)	0.68	0.42	-0.04
CCN1CCC[C@H]1CNC(=O)c1cc(S(N)(=O)=O)ccc1OC [Levosulpiride] (compound 10 µM)	0.22	0.89	-0.63
O=C(O)COCCN1CCN(C(c2ccccc2)c2ccc(Cl)cc2)CC1 (stereo not drawn) [Cetirizine (dihydrochloride)] (compound 10 µM)	-0.15	0.74	0.52
CCC(=O)NCC[C@@H]1CCc2ccc3c(c21)CCO3 [Ramelteon] (compound 10 µM)	-0.04	-0.4	0.21
NC(N)=Nc1nc(CSCC/C(N)=N/S(N)(=O)=O)cs1 [Famotidine] (compound 10 µM)	-1.24	-0.34	-0.29
Cc1nn(C)c2c1C(c1ccc(C(F)(F)F)cc1)C(C#N)=C(N)O2 (stereo not drawn) (compound 10 µM)	-1.17	2.28	2.57
CCC(=O)NC[C@@H]1C[C@H]1c1cccc2c1CCO2 [Tasimelteon] (compound 10 µM)	-1.06	-0.25	0.27
OC[C@H]1O[C@@H](n2cnc3c(N[C@H]4CCC[C@@H]4O)ncnc32)[C@H](O)[C@@H]1O (compound 10 µM)	0.54	0.82	0.2
Cc1ccccc1C(=O)Nc1ccc(C(=O)N2CCCC(O)c3cc(Cl)ccc32)c(C)c1 (stereo not drawn) [Tolvaptan] (compound 10 µM)	0.01	-1.6	-0.25
CC(C[N+](C)(C)C)OC(N)=O (stereo not drawn) [Bethanechol (chloride)] (compound 10 µM)	0.67	0.01	0.6
CN(C)N(C)C(=O)[C@@]1(Cc2ccccc2)CCCN(C(=O)[C@@H](Cc2c[nH]c3ccccc23)NC(=O)C(C)(C)N)C1 [Anamorelin (hydrochloride)] (compound 10 µM)	-1.14	-0.96	-0.1
